Screens as filed in PubChem.
This is a sample that favours compounds with a hit; in the whole collection about 1.6% have one here.
KCNQ2 enhance: enhances the rat KCNQ2 potassium channel; O88943; CHO-K1 KCNQ2, FluxOR thallium flux fluorescence; hits give high values; B-score at 10 µM; 0.54% of 310,000 active; AID 2239;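 active = fluorescence ratio B-score at least 3 SD of library B-scores, with initial fluorescence B-score within 3 of them, cut at about 5.3 in these data; same plate scores as AID 2156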;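 note: B-score of peak minus minimum over baseline fluorescence ratio after K+ and Tl+ stimulus; positive B-score means potentiation of KCNQ2 with more thallium influx and brighter signal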
Target sequence (O88943 whole entry, looked up): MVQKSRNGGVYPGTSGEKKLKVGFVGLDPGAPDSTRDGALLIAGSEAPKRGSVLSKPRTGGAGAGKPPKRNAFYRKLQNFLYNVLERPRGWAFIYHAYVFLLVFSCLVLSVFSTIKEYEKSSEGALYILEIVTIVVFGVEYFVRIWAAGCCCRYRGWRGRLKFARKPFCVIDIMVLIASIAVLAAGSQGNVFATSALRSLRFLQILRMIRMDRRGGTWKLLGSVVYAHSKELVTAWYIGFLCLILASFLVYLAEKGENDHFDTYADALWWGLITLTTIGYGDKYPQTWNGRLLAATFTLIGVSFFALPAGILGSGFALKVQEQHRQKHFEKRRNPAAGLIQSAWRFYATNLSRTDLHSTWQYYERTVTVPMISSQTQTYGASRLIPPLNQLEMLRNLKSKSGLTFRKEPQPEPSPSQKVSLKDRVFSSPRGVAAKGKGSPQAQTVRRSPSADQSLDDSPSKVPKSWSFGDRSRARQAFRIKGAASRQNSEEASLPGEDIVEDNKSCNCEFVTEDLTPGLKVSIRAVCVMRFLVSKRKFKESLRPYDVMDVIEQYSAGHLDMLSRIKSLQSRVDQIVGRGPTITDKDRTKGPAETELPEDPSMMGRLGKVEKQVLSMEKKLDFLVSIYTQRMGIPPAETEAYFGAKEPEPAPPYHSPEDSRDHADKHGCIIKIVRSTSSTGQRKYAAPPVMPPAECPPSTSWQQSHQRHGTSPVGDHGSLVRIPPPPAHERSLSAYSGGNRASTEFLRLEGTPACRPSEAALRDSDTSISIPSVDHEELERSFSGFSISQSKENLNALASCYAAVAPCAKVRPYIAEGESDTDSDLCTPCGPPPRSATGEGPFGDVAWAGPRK
KCNQ2 inh: KCNQ2 (rat) channel inhibition. O88943. CHO-K1 KCNQ2, FluxOR thallium flux, 20 min; hits give low values. B-score at 10 µM. 1.1% of 310,000 active;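 active = fluorescence ratio B-score at most minus 3 library SDs, with starting brightness B-score within 2 library SDs, cut at about -5.5 in these data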
Each line names hits and unclear results; the compound was inactive in the other large screens.

CC1(C)CC(=O)C(C(C2=C(O)CC(C)(C)CC2=O)c2cccs2)C(=O)C1 (centres undefined)	KCNQ2 enhance 6.17
COc1ccc(CCN(Cc2nc3ccccc3c(=O)[nH]2)C(=O)c2ccco2)cc1	none
Cc1ccc2cc(CN(Cc3ccco3)C(=O)NCc3ccccc3)c(=O)[nH]c2c1C	none (no result: KCNQ2 enhance)
Cc1ccccc1NS(=O)(=O)c1c(C(=O)N2CCCCCC2)c(C)n(C)c1C	none
CCc1cc(C(=O)OC)c(NC(=O)CN2CCN(C(=O)c3ccco3)CC2)s1	none
C#C[C@]1(O)CCC2C3CCC4=CC(=O)CC[C@@H]4C3CC[C@@]21C (some centres undefined)	none (no result: KCNQ2 enhance)
O=C1CSc2ccc(S(=O)(=O)N3CCN(c4ccccc4F)CC3)cc2N1	none (no result: KCNQ2 enhance)
C=CCN(c1ccc(C(=O)Nc2ccc(NC(C)=O)cc2)cc1)S(C)(=O)=O	none
O=C(COc1ccccc1)N(Cc1ccco1)c1ccc(O)cc1	none (no result: KCNQ2 enhance)
O=C(/C=C/c1ccccc1)N1CCC(Cc2ccccc2)CC1	none (no result: KCNQ2 enhance)
COCC(C)NC(C(=O)Nc1cccc(C(C)=O)c1)c1ccccc1 (centres undefined)	none
O=C1CC(c2cccc(Cl)c2)CC(O)=C1C=NC1CCCC1 (centres undefined)	KCNQ2 inh -6.8
Cc1ccc(SC[C@H](C)CN2CC[C@H](NC(=O)OCc3ccccc3)CCC2=O)cc1	none (no result: KCNQ2 enhance)
COc1cc(/C=N/O)ccc1OCc1ccc(Cl)cc1	none (no result: KCNQ2 enhance)
Cn1c2ccccc2c(=O)c2ccc(C#CC3(N)CCCCC3)cc21	KCNQ2 inh -7.3
CSc1n[nH]c(-c2sccc2OCc2ccc(C)cc2)n1	KCNQ2 inh -6.14
O=C(CCN1CCCCC1)c1ccc2c(c1)OCCO2	none (no result: KCNQ2 enhance)
Cc1cc(C)c2nc(N3CCC(C(=O)NCCCN4CCCCC4)CC3)sc2c1	KCNQ2 inh -6.5
O=C(Nc1ccc(O)c2c(=O)cc(-c3cccc(Cl)c3)oc12)c1ccccc1Cl	none (no result: KCNQ2 enhance)
COc1cccc([C@@H]2Oc3ccc(OC)cc3C(=O)[C@H]2OC(=O)N[C@H](C)C2CCCCC2)c1	KCNQ2 inh -6.81
CCCC(=O)OC(C(=O)Nc1cc(C(F)(F)F)ccc1Cl)c1ccccc1 (centres undefined)	KCNQ2 inh -5.59
O=C(CCN1CCOCC1)c1ccc(Cl)cc1	none (no result: KCNQ2 enhance)
CC1NC(=S)N(C2CCCCC2)C1=O (centres undefined)	none (no result: KCNQ2 enhance)
Cc1nc2c(-c3ccc(F)cc3)c(C)nn2c(C)c1CCC(=O)N1CCC(Cc2ccccc2)CC1	KCNQ2 inh -6.1
Cc1ccc(NC(=O)N(Cc2ccco2)Cc2cc3cc(C)cc(C)c3nc2Cl)cc1	KCNQ2 inh -6.8
COC(=O)C[C@H]1c2cc(F)ccc2S(=O)(=O)N1c1ccc(N(C)C)cc1	none
Cc1ccc(Cl)cc1N1CCN(C(=S)NCCc2ccccc2)CC1	KCNQ2 inh -5.8
O=S(=O)(NCCN1CCOCC1)c1ccc(-c2ccc(S(=O)(=O)NCCN3CCOCC3)cc2)cc1	none (no result: KCNQ2 enhance)
COC(=O)C1C(O)=C(C=Nc2cccc3ccccc23)C(=O)CC1(C)C (centres undefined)	KCNQ2 inh -6
Cc1cc(/C=C(/C#N)c2cccc(F)c2)c(C)n1-c1cccnc1	KCNQ2 inh -8
Cc1cccc(C)c1NC(=O)CN(C)C(=O)CSC(=S)N1CCCC1	none (no result: KCNQ2 enhance)
CC(C)CCNCC(O)CON=C1c2ccccc2-c2ccccc21 (centres undefined)	none (no result: KCNQ2 enhance)
CCc1ccc2oc(C(=O)NCC(c3ccc(OC)cc3)N3CCCCC3)c(C)c2c1 (centres undefined)	KCNQ2 inh -7.06
COc1ccc(-c2nnc(SC(C)C(=O)NCc3ccc4c(c3)OCO4)n2Cc2ccco2)cc1 (centres undefined)	KCNQ2 inh -8.2
Cn1c(=O)c2c(ncn2CC(=O)N/N=C/C=C\c2ccccc2[N+](=O)[O-])n(C)c1=O	none
Cc1ccc(-c2cc(C(=O)N3CCCC3)c3ccccc3n2)s1	KCNQ2 inh -5.9
COc1cc(Nc2ncnc(N)n2)cc(OC)c1	none (no result: KCNQ2 enhance)
COc1ccc(CN(CC(O)COc2cccc3[nH]cc(C)c23)C(C)(C)C)cc1 (centres undefined)	KCNQ2 inh -5.9
CCCCOc1ccccc1C(=O)N(Cc1ccc(C)o1)C1CCS(=O)(=O)C1 (centres undefined)	none
O=C(c1ccccc1)c1ccc(OCCn2cnc3ccccc3c2=O)cc1	none
CO[C@H]1O[C@H](C)[C@@H](O)C[C@H]1NC(=O)OCc1ccccc1	none (no result: KCNQ2 enhance)
CC(C)N(C(=O)CSc1nc(Cc2ccccc2)nc2ccccc12)C(C)C	KCNQ2 inh -6.35
O=C(NC1CCN(Cc2ccccc2)CC1)c1ccccc1Cl	none
COc1ccccc1-n1c(SCc2cc(=O)oc3cc(O)ccc23)nc2ccccc2c1=O	none (no result: KCNQ2 enhance)
CCS(=O)(=O)n1nc(-c2ccccc2)nc1NCc1ccco1	none
Cc1ccc(C2c3[nH]c4ccccc4c3C[C@H]3C(=O)N(c4ccccc4C(=O)NCCCN4CCOCC4)C(=O)N23)cc1 (some centres undefined)	none (no result: KCNQ2 enhance)
CCN(CC)S(=O)(=O)c1cccc(NC(=O)C2CC(=O)N(c3ccc4c(c3)OCCO4)C2)c1 (centres undefined)	none
CC(C#Cc1c([C@@H](C)Oc2ccccc2)nnn1Cc1ccccc1)Oc1ccccc1 (some centres undefined)	KCNQ2 inh -6.34
CC(=O)Nc1c2c(nn1-c1ccc(F)cc1)CSC2	none
CCc1ccc(O)c(N=Cc2ccccc2O)c1	none (no result: KCNQ2 enhance)
Cc1cc(-c2n[nH]c(=S)n2-c2ccc(F)cc2)nn1C	KCNQ2 inh -6.3
Cc1cccc(-c2noc(CN(C(=O)/C=C/c3ccccc3Cl)C(C)C)n2)c1	none (no result: KCNQ2 enhance)
Cc1onc(-c2c(F)cccc2Cl)c1C(=O)OCC(=O)NC(N)=O	none
CC1(C)CC(=O)c2c(O)cc(OCC(=O)N3CCN(c4ccc(F)cc4)CC3)cc2O1	none (no result: KCNQ2 enhance)
CC(C)(C)C1CCC(=O)N(CCSc2ccccc2)CC1 (centres undefined)	none (no result: KCNQ2 enhance)
O=C(NN1C(=O)/C(=C/c2ccc(O)cc2)SC1=S)c1ccccc1O	KCNQ2 inh -5.96
COC(=O)c1ccc2c(c1)C(C)(C)C(/C=C/c1ccc(O)cc1)=[N+]2C	none (no result: KCNQ2 enhance)
COc1ccc(C2CC(c3c(-c4ccccc4)c4cc(Cl)ccc4[nH]c3=O)=NN2S(C)(=O)=O)cc1 (centres undefined)	none
O=C(CNC(=O)/C=C/c1ccco1)N=Nc1c(O)[nH]c2ccccc12	none
O=C(COC(=O)c1ccc2ccccc2n1)c1ccc(F)cc1	none
COc1ccccc1C(=O)Nc1ccc(N2CCCCC2)cc1	none (no result: KCNQ2 enhance)
CC(C)N(CCNC(=O)C1CCCN(c2ncnc3c2nc2n3CCCCC2)C1)Cc1ccccc1 (centres undefined)	none (no result: KCNQ2 enhance)
Cc1ccc(NC(=S)NCC(C)CSc2ccc(Cl)cc2)cc1 (centres undefined)	KCNQ2 enhance 13
O=S(=O)(NCCSCc1c(Cl)cccc1Cl)c1ccc2c(c1)OCCO2	KCNQ2 inh -6.85
CCOC(=O)N1CCN(CC(=O)Nc2sc(CC)cc2C(=O)c2ccc(OC)cc2)CC1	KCNQ2 inh -5.93
CC(C)C(NC(=O)c1ccco1)C(=O)NC1CCCCCC1 (centres undefined)	none
CCc1ccc2[nH]c(O)c(N=NC3=NC(=O)CS3)c2c1	none (no result: KCNQ2 enhance)
CCOc1ccc(C(=O)NC(Cc2ccccc2)C(=O)OC)cc1 (centres undefined)	none (no result: KCNQ2 enhance)
O=C(c1cc(-c2ccccc2)nc2ccccc12)N1CCCC1	none
O=C(CC1C(=O)N(c2ccccc2)C(=S)N1c1ccccc1)c1ccc(Br)cc1 (centres undefined)	KCNQ2 inh -6.4
O=C(Nc1ccc(OCc2ccccc2)cc1)c1ccccc1	none (no result: KCNQ2 enhance)
O=C(C/C=N/OCc1c(Cl)cccc1Cl)c1ccc(Cl)cc1	KCNQ2 inh -7.4
Cc1c(C(C)NC(=O)c2cc(COc3cccc4cnccc34)on2)cnn1C (centres undefined)	none (no result: KCNQ2 enhance)
COc1ccc(C(=O)NC2CC(C)(C)Cc3c2cnn3-c2ccccc2C)c(OC)c1OC (centres undefined)	none (no result: KCNQ2 enhance)
Cc1ccc(O)c(C(CC(=O)NC2CCCCC2)c2ccccc2)c1 (centres undefined)	none (no result: KCNQ2 enhance)
Cc1ccc(S(=O)(=O)Oc2ccc(/C=C3/N=C(c4ccccc4)OC3=O)cc2)cc1	KCNQ2 inh -7.4
